# Measured values reported in ChEMBL document CHEMBL1961873, “Compounds: GSK PKIS; Assays: Nanosyn kinase panel” (2012).
# Values joined by “and” are separate entries in the source; they are usually repeats but may differ in a detail not shown here. Identical values can stand only once.
# Target: Misshapen-like kinase 1 (Homo sapiens) (UniProt Q8N4C8)
# Settings: at 1 µM
# Chain of Misshapen-like kinase 1 (Homo sapiens) (Q8N4C8 whole entry, looked up): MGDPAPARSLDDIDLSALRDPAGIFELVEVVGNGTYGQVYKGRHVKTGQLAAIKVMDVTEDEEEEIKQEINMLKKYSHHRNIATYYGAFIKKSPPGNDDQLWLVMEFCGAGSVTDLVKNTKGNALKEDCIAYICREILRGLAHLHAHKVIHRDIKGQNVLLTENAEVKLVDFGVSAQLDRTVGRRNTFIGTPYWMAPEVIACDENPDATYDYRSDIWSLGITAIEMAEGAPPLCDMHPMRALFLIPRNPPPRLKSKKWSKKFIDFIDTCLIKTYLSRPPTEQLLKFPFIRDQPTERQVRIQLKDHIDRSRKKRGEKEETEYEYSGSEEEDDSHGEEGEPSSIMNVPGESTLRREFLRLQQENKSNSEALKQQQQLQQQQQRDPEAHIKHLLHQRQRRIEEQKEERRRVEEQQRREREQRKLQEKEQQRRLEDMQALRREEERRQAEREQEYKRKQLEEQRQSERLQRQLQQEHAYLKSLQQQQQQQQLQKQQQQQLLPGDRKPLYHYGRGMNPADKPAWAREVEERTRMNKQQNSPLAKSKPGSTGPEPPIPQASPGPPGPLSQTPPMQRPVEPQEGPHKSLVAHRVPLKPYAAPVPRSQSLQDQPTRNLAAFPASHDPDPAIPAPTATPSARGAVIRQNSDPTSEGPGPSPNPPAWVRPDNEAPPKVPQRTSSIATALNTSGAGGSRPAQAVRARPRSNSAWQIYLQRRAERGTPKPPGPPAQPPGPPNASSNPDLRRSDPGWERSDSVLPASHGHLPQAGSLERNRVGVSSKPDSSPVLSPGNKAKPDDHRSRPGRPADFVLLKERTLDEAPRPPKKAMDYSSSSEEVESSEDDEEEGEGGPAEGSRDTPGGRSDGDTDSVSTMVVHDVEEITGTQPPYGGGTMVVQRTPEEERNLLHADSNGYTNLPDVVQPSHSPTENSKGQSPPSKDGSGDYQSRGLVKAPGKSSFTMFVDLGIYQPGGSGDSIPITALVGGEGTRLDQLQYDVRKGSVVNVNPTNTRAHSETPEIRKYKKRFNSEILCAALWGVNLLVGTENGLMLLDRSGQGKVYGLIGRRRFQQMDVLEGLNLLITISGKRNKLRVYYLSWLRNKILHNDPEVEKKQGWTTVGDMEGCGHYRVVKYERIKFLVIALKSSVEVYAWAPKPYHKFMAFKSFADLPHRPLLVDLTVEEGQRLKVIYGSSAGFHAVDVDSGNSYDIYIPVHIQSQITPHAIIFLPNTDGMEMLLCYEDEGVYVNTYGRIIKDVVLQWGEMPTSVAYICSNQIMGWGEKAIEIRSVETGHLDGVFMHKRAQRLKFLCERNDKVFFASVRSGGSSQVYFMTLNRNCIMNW
row,Compound,inhibition
1,NS(=O)(=O)c1ccc(N/N=C2\C(=O)Nc3ccc(C(=O)NCc4ccncc4)cc32)cc1,39.4%
2,CCCNc1cccc(-n2ncc3c(N/N=C/c4ccncc4)ncnc32)c1,35.9%
3,c1cnn2ncc(-c3ccnc(NCCCN4CCOCC4)n3)c2c1,12.1%
4,O=C(Nc1n[nH]c2nnc(-c3cccnc3)cc12)C1CC1,13.1%
5,COC(=O)Nc1nc2cc(Oc3ccc(NC(=O)Nc4ccccc4)cc3)ccc2[nH]1,11.3%
6,Fc1ccc(Nc2nccc(-c3c(-c4ccc(C(F)(F)F)cc4)nn4ncccc34)n2)cc1F,4.38%
7,CCS(=O)(=O)c1ccc(OC)c(Nc2ncc(-c3cccc(F)c3)o2)c1,16.1%
8,CN1CCC(C(=O)Nc2n[nH]c3nc(-c4ccc(O)cc4)c(Br)cc23)CC1,28.1% and 15.2%
9,CC1=C(C(=O)Nc2ccc3[nH]nc(C)c3c2)C(c2ccc(C(F)(F)F)cc2)CC(=O)N1 (stereo unspecified),4.08%
10,COc1cccc(-n2ncc3c(N/N=C/c4ccc(C(=O)NCCN(C)C)cc4)ncnc32)c1,64.8%
11,N#Cc1ccc2c(-c3ccnc(NC4CC4)n3)c(-c3ccc(F)cc3)nn2c1,30.2%
12,COc1ccc(Nc2ncc(-c3ccccc3)o2)cc1OC,35.5%
13,Nc1nccc(-c2c(-c3ccc(F)cc3)ncn2C2CCNCC2)n1,6.74% and 17%
14,Cc1cc(O)cc(C)c1/C=C/c1cncc(C(N)=O)c1,7.34%
15,N#Cc1cccc(Nc2ncc(-c3ccccc3)o2)c1,19.2%
16,CC1=C(C(=O)Nc2ccc3[nH]ncc3c2)C(c2ccc(F)cc2)N=C(c2ccc(C(F)(F)F)nc2)N1 (stereo unspecified),2.06%

row,Compound,inhibition
1,COc1cc2c(cc1Nc1nc(Nc3cccc(F)c3C(N)=O)c3cc[nH]c3n1)N(C(=O)CN1CCN(C(C)C)CC1)CC2,3.43%
2,COc1cc(N2CCN(C(C)C)CC2)ccc1Nc1nc(Nc2cccc(F)c2C(=O)O)c2cc[nH]c2n1,9.35%
3,Cn1c(-c2nonc2N)nc2cnccc21,16.6%
4,Fc1cccc(COc2ccc(Nc3ncncc3C#Cc3ccccc3)cc2Cl)c1,15.9%
5,CN(c1ccc(NC(=O)NCCN2CCOCC2)cc1)c1ccnc(Nc2ccc(CS(C)(=O)=O)cc2)n1,7.42%
6,COc1cc(Nc2ncc(-c3ccccc3)o2)cc(OC)c1,19.5%
7,COC(=O)Nc1nc2ccc(Oc3ccc(NC(=O)Nc4cc(C(F)(F)F)ccc4F)cc3)cc2s1,6.19%
8,c1ccc(-c2n[nH]cc2-c2ccnc(-c3ccc(OCCn4ccnc4)cc3)c2)nc1,79%
9,OCCCNc1nccc(-c2c(-c3ccc(F)cc3)nn3cc(C(F)(F)F)ccc23)n1,13.3%
10,O=C(O[C@H]1CN[C@H](C#Cc2cc3ncnc(Nc4ccc5c(ccn5Cc5cc(F)ccc5F)c4)c3s2)C1)N1CCOCC1,5.37%
11,NC(=O)c1ccc2c(-c3ccnc(NCCCO)n3)c(-c3ccc(F)cc3)nn2c1,35.5%
12,FC(F)(F)CNc1nccc(-c2cnn3ncccc23)n1,3.44%
13,CS(=O)(=O)Nc1ccc(-c2cc(-c3ccccc3)cc(C(N)=O)c2N)cc1,10.4%
14,CS(=O)(=O)CCNCc1ccc(-c2ccc3ncnc(Nc4ccc(OCc5cccc(C(F)(F)F)c5)cc4)c3c2)o1,3.68%
15,COc1cccc(Nc2nccc(-c3cnn4ncccc34)n2)c1,57.6%
